Z-score and composite z-score data for twelve compounds are collected here from PubChem BioAssay.

Experiment [1] in a line: HepG2 liver cancer cell viability effects, profiling panel, resazurin fluorescence, 24 h, PK04 Diversity Set (AID 1172). Note: test concentration not given here. Particulars: higher = more signal. (Alamar Blue is a resazurin reagent that responds to reducing activity.)
A short description of experiment [2]: basal S. cerevisiae growth modulation, no modifier, primary screen, OD600, strain BY4716, 24 h, basal condition (AID 1173). Particulars: OD600, 24 h, higher = more signal, called active from +8 up or from −8 down.
Experiment [3] is described as follows: MM1S myeloma cell viability, profiling panel, resazurin fluorescence, basal, 24 h, PK04 Diversity Set (AID 1174).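 Note: MM1S multiple myeloma cell line; test concentration not given here.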 As to conditions: higher = more signal, called active from +8 up or from −8 down.
The target of experiment [4] is Dihydroorotate dehydrogenase (quinone), mitochondrial (Plasmodium falciparum (isolate 3D7)) (UniProt Q08210). Briefly: PfDHODH enzyme inhibitors, primary screen, biochemical, C-terminal His tag, absorbance 600 nm (AID 1175).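 Note: recombinant parasite enzyme with a five histidine tag at its C terminus; test concentration not given here.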 As to conditions: DCIP absorbance 600 nm, higher = more signal, called active from +8 up or from −8 down.
Dihydroorotate dehydrogenase (quinone), mitochondrial (Plasmodium falciparum (isolate 3D7)), sequence (Q08210 whole entry, looked up): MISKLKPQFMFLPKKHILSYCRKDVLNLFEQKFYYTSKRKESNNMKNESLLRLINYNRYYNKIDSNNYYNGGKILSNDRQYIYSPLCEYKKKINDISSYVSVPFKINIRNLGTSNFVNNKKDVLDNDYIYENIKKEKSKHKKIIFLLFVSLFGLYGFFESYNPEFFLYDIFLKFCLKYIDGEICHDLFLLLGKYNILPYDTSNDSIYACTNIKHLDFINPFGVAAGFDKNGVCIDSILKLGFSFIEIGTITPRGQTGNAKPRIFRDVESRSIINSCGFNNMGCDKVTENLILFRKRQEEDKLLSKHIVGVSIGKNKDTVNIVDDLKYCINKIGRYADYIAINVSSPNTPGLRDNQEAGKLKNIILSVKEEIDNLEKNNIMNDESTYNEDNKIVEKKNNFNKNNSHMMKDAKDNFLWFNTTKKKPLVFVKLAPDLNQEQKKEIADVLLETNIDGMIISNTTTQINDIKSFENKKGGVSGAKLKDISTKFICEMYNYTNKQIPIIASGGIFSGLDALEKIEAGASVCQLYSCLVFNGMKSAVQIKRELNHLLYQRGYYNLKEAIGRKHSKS
Experiment [5] can be described thus: P. aeruginosa biofilm formation inhibitors, primary screen, strain PAO1, LB-PBS medium, absorbance 600 nm (AID 1176). Note: test concentration not given here. As to conditions: P. aeruginosa PAO1 growth/biofilm, A600, 12 h; higher = more signal.
The nature of experiment [6]: S. cerevisiae RM11-1a growth modifiers, primary screen, strain RM11-1a, OD600, basal, 24 h (AID 1177).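 Note: cultures grown under basal conditions with no added stressor; test concentration not given here.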 Particulars: OD600, 24 h, higher = more signal, called active from +8 up or from −8 down.
Experiment [7] in a line: E. coli acrAB mutant growth effects, primary screen, E. coli filamentation inducers, strain DRC39, OD650, 24 h (AID 1178).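 Note: growth measured as culture turbidity by optical density at 650 nm; test concentration not given here.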 As to conditions: higher = more signal, called active from +8 up or from −8 down.
Experiment [8] is described as follows: E. coli acrAB mutant growth effects, primary screen, E. coli filamentation inducers, strain DRC39, OD650, 48 h (AID 1179).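 Note: screen aims at cell division blockers that make cells filament.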 Particulars: E. coli DRC39 delta-acrAB growth, higher = more signal, called active from +8 up or from −8 down.
The nature of experiment [9]: RPMI8226 myeloma cell viability, profiling panel, resazurin fluorescence, basal, 24 h, PK04 Diversity Set (AID 1180).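 Note: RPMI8826 multiple myeloma cell line at 5000 cells per well; test concentration not given here.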 As to conditions: higher = more signal.
For experiment [10], the target named is E3 ubiquitin-protein ligase XIAP (Homo sapiens) (UniProt P98170). Nature of the experiment: XIAP binders, primary screen, biophysical, small-molecule microarray, fluorescence 635 nm (AID 1181).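 Note: score merges 667 nm emission and signal to noise over triplicate slides.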 Particulars: small-molecule microarray binding, higher = more signal.
E3 ubiquitin-protein ligase XIAP (Homo sapiens), sequence (P98170 whole entry, looked up): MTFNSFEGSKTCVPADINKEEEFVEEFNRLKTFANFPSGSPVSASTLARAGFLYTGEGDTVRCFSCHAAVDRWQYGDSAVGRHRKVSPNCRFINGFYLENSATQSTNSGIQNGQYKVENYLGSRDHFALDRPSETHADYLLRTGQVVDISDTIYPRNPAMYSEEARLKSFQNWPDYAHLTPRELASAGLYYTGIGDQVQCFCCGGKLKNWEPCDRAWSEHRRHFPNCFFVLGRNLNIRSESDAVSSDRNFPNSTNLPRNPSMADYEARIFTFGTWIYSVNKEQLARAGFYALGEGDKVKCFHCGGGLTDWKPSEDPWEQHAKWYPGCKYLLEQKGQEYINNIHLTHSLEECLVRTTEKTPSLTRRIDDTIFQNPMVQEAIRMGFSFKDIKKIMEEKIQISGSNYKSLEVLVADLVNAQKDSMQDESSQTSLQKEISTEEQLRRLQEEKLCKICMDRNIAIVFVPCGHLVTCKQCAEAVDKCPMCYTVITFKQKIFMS

Molecules are shown by their SMILES. Activity calls are given as the source filed them. Unless noted, the rule behind the calls is not given here.

In the case of `COCCOC(=O)N1C(=O)[C@@]2(c3cc(C#CCC(C(=O)OC)C(=O)OC)ccc31)[C@H](C(N)=O)[C@H]1C(=O)O[C@H](c3ccccc3)[C@H](c3ccccc3)N1[C@@H]2c1ccccc1OCCO`, the z-score in experiment [1] was -0.0131; in experiment [2], -0.65 (inactive); in experiment [3] it was -1.99 (inactive); in experiment [5], 3.05 (inactive); in [6] it was -0.243 (inactive); in experiment [7], 0.664 (inactive). The z-score is 1.42 (inactive) in [8] and -5.51 in experiment [9]. The composite z-score is -7.07 (inactive) in [4] and 0.231 in [10].
Turning to `CCOC(=O)C[C@H]1[C@H](OC(=O)Cc2ccc3c(c2)OCO3)[C@@H](NC(=O)CC(C)C)c2cc(OCCCO)ccc2N1C(=O)c1ccc2ccccc2n1`, the z-score in [1] is 0.0081; in experiment [2] it was -1.8 (inactive); in [3] it was -0.0432 (inactive); in [5], -1.53 (inactive); in [6], -0.0738 (inactive); in experiment [7] it was 0.57 (inactive). The z-score is -0.0185 (inactive) in experiment [8] and -0.255 in experiment [9]. Also, the composite z-score is -1.94 (inactive) in experiment [4] and 0.514 in [10].
Consider `CCc1cccc(NC(=O)O[C@H]2[C@H](OC(=O)Nc3ccccc3-c3ccccc3)[C@H](OC(=O)Nc3ccccc3-c3ccccc3)[C@@H](OC)O[C@@H]2CO)c1`, for which the z-score in experiment [1] was 0.235; in experiment [2], 0.371 (inactive); in [3], -0.444 (inactive); in experiment [5], 0.537 (inactive); in experiment [6] it was 2.19 (inactive); in experiment [7] it was -1.34 (inactive). Further, the values for the z-score in experiment [8] and in [9] were -1.66 (inactive) and -0.254, respectively. The composite z-score is -0.371 (inactive) in experiment [4] and 0.146 in experiment [10].
For the compound `CN(C)CCCCCCNC(=O)[C@@H]1C[C@@H]2C(=O)N[C@@H](CCCC[N+](C)(C)C)C(=O)N2[C@@H]1c1cccc(OCCO)c1`, the z-score in experiment [1] was 0.473; in [2], -0.834 (inactive); in experiment [3], 0.349 (inactive); in [5], 0.0472 (inactive); in experiment [6] it was -1.75 (inactive); in [7] it was 1.03 (inactive). In addition, the z-score is 1.62 (inactive) in [8] and -0.0472 in experiment [9]. The figures for the composite z-score in experiment [4] and in experiment [10] were -2.9 (inactive) and 0.141, respectively.
Consider `C=C(COC)C(=O)CC[C@@H](OC(=O)c1ccccc1-c1ccccc1C(=O)O)c1ccccc1OCCO`, for which the z-score in experiment [1] was 0.078; in [2] it was -1.22 (inactive); in experiment [3], -1.95 (inactive); in [5], 2.1 (inactive); in experiment [6], -0.341 (inactive); in experiment [7], 0.0796 (inactive). Further, the z-score in [8] was -0.129 (inactive); in [9], -1.81. For the same compound, the figures for the composite z-score in experiment [4] and in [10] were -1.57 (inactive) and 0.261, respectively.
In the case of `COCCOC(=O)N1C(=O)[C@@]2(c3cc(C#CCC(C(=O)OC)C(=O)OC)ccc31)[C@H](C(=O)N1CCc3cc(OC)c(OC)cc3C1)[C@H]1C(=O)O[C@H](c3ccccc3)[C@H](c3ccccc3)N1[C@@H]2c1ccccc1OCCO`, the z-score in experiment [1] was 1.11; in [2], 1.48 (inactive); in experiment [3] it was 0.328 (inactive); in experiment [5] it was 1.68 (inactive); in [6] it was 1.3 (inactive); in experiment [7], 0.414 (inactive). Moreover, the z-score was -0.186 (inactive) in experiment [8] and 0.637 in experiment [9]. The composite z-score in experiment [4] is -1.23 (inactive); in experiment [10] it was -0.226.
Consider `COCCOC(=O)N1C(=O)[C@@]2(c3cc(C#CCNC(N)=O)ccc31)[C@H](C(=O)N1CCN(c3ncccn3)CC1)[C@H]1C(=O)O[C@H](c3ccccc3)[C@H](c3ccccc3)N1[C@@H]2c1ccc(O)cc1`, for which the z-score in [1] is -0.203; in experiment [2] it was -0.171 (inactive); in [3], 0.0034 (inactive); in experiment [5] it was 1.13 (inactive); in [6] it was -0.34 (inactive); in experiment [7] it was 0.589 (inactive). Besides, the z-score in [8] was 1.15 (inactive); in [9] it was 0.436. Also, the composite z-score is 0.386 (inactive) in [4] and -0.0129 in [10].
Turning to `CC(=O)NCCCC[C@@H]1NC(=O)[C@H]2C[C@@H](C(=O)O)[C@@H](c3cccc(OCCO)c3)N2C1=O`, the z-score is -0.7 in experiment [1]; -0.757 (inactive) in experiment [2]; 0.441 (inactive) in [3]; 0.118 (inactive) in [5]; -0.587 (inactive) in experiment [6]; -0.33 (inactive) in experiment [7]. Also, the z-score was 0.0133 (inactive) in experiment [8] and -0.0778 in [9]. For the same compound, the composite z-score is -0.969 (inactive) in experiment [4] and -0.138 in experiment [10].
On to `COc1ccc([Si](C)(C)[C@H]2[C@H](CCO)O[C@@]3(C(=O)N(Cc4ccccc4)c4ccc(NC(=O)[C@H](C)O)cc43)[C@@H]2C)cc1`, for which the z-score is -4.02 in experiment [1]; 0.478 (inactive) in experiment [2]; -7.25 (inactive) in experiment [3]; 1.7 (inactive) in [5]; 4.58 (inactive) in experiment [6]; 1.23 (inactive) in [7]. The z-score in experiment [8] was 0.723 (inactive); in experiment [9], -5.45. Moreover, the composite z-score in experiment [4] is 1.18 (inactive); in experiment [10], 0.0153.
Consider `CN1C(=O)C2C(C1=O)C1C=C(CCCO)C2C(C2CC2)N1C` (stereo not given), for which the z-score is -1.15 in experiment [1]; 0.275 (inactive) in [2]; -0.228 (inactive) in experiment [3]; -0.214 (inactive) in experiment [5]; -0.593 (inactive) in [6]; 0.796 (inactive) in experiment [7]. Moreover, the results for the z-score in experiment [8] and in experiment [9] were 1.44 (inactive) and -0.965, respectively. For the same compound, the composite z-score was -2.87 (inactive) in experiment [4] and 0.333 in experiment [10].
Regarding `COCCOC(=O)N1C(=O)[C@@]2(c3cc(C#CC4=CCCCC4)ccc31)[C@H](c1ccc(O)cc1)N1[C@H](c3ccccc3)[C@H](c3ccccc3)OC(=O)[C@H]1[C@@H]2C(=O)N1CCc2cc(OC)c(OC)cc2C1`, the z-score in experiment [1] is 0.291; in experiment [2], 0.0658 (inactive); in experiment [3] it was -0.671 (inactive); in [5], 0.902 (inactive); in experiment [6] it was 0.432 (inactive); in experiment [7] it was -0.184 (inactive). Further, the z-score was -0.119 (inactive) in experiment [8] and -0.161 in [9]. The composite z-score in [4] is -0.0425 (inactive); in experiment [10] it was -0.0434.
On to `COC(=O)C1(CC(C)C)C=C2C(=C(C)C(=O)C2C)CN1` (stereo not given), for which the z-score in experiment [1] is -1.23; in experiment [2], 1.84 (inactive); in [3] it was -1.78 (inactive); in [5] it was 0.715 (inactive); in experiment [6], 0.386 (inactive); in experiment [7], -0.43 (inactive). For the same compound, the z-score in [8] is -0.078 (inactive); in experiment [9], -1.8. In addition, the figures for the composite z-score in [4] and in experiment [10] were -1.11 (inactive) and 0.0408, respectively.
